Sampled rows, rich in hits. Any-hit rate of the full collection: about 4.3%.
GLP1R ag: activates the human GLP-1 receptor; P43220; HEK293 GLP-1R CRE-luciferase, luminescence, 4-6 h; cells express a hypersensitive GLP-1R form; AID 624172; Potency, µM (doses to about 45.6 µM), for inactives: at the top dose activation, actives largely listed as activators; hit rate 0.007% among 380,000; also: potency is read from the fitted curve at half-maximal effect; % of control where 0% means no effect
GLP-1R inv ag: inverse agonists of human GLP-1 receptor | AID 624417 | hit rate 1.6% among 410,000 | Potency, µM (highest dose often 38.3 µM), inactives show top-dose activity change, negative = inhibition, actives largely listed as inhibitors | HEK293 GLP-1R CRE-luciferase, luminescence, 24 h; GLP-1R form is constitutively active | P43220; also: potency is read from the fitted curve at half-maximal effect; % is scaled to controls: 0 for no effect and ±100 for the full control effect; nearly all actives have a fitted effect of over 55% in size
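Seeding at 200 cells/uL, 12 h culture, 24 hr compound treatment, then luciferase reagent and a luminescence read; cells are HEK293 stably expressing a constitutively active GLP-1R plus cAMP-responsive luciferase.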
DRD3 antagonist: D3 dopamine receptor (human) antagonism; P35462; D3R cells, DiscoveRx beta-arrestin luminescence, antagonist mode; active compounds read low; max response, negative = inhibition, %; hit rate 2.5% among 360,000; in the data active = max response below about -50%; inconclusive = no clear call, values can overlap the other calls; also: % is scaled to controls: 0 for no effect and ±100 for the full control effect
Target sequence (P35462 whole entry, looked up): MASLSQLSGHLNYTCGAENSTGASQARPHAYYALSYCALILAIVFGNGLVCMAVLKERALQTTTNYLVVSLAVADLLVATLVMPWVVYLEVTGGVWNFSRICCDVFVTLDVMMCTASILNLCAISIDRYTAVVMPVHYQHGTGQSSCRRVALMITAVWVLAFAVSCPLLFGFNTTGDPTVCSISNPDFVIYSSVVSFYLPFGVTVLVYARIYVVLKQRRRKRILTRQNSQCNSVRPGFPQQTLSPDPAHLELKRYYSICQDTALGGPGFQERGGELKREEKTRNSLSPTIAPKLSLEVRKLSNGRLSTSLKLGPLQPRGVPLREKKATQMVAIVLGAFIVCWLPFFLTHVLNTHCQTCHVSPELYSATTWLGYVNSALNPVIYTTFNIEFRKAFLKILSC
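Cells plated overnight at 1500 cells/well, then exposed to library compounds with dopamine controls for 90 minutes at 37 degrees C. DiscoveRx reagent added for 30–60 minutes at room temperature; luminescence read, quantitative HTS format.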
DRD3 agonist: D3 dopamine receptor (human) agonism; D3R DiscoveRx beta-arrestin cells, luminescence, 90 min; max activation, %; hit rate 0.58% among 410,000; AID 652048; in the data active = max activation above about 30%; also: 0% is about no effect
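Cells at 1500/well, incubated overnight, then treated with pinned compounds (dopamine as control) for 90 min at 37 degrees C. DiscoveRx reagent added for 30 - 60 minutes at room temperature; luminescence read.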
Numbers without * were called inactive; ? = inconclusive; · = no result given; ! = not confirmed by another sample. Unless noted, calls follow the shape of the dose curve; as a rule, active = well fitted curve in the direction sought with a large enough effect; inconclusive = small, poorly fitted or top-dose-only effect, or another doubt; inactive = no such curve, though single readings can be large; an effect the other way counts as inactive or inconclusive.

SMILES	GLP1R ag	GLP-1R inv ag	DRD3 antagonist	DRD3 agonist
Nc1nonc1C(=O)NCCNCc1c(OCc2ccccc2F)ccc2ccccc12	-3.1%	?	-55.2*	-53.2
O=S1(=O)CC(N2CCC(c3ccccc3)CC2)CN1C1CCCCC1 (configuration not stated)	-1.8%	-25.1%	-9.1	-3.3
CCSc1ncc(Cl)c(C(=O)Nc2c(C(=O)Nc3ccccc3)oc3ccccc23)n1	·	-5.5%	·	-8.7
COc1cc(OC)cc(-c2nc3nc(C)c(CCC(=O)Nc4ccc(C)cc4C)c(C)n3n2)c1	-0.4%	8.3%	·	-12.6
CC(NCc1ccc(N(C)C)cc1)C1CC2CCC1C2 (configuration not stated)	-0.3%	2.5%	-70.3*	-4.9
CCOc1ccc(NC(=O)c2cc3cc4cc(OC)ccc4nc3s2)cc1	-1.5%	-4.1%	·	0.6
Cc1oc(=O)c(NC(=O)c2ccccc2)cc1C(=O)c1ccccc1	-4.7%	105.7%	?	-1.1
COc1ccccc1Cn1c(C)c(C(=O)NCc2ccc(C#N)cc2)sc1=O	2.5%	-1.7%	-3.5	-5.8
COCCNC(=O)C1(C)Cc2c(-c3ccc(NC(C)=O)cc3)ccnc2O1 (configuration not stated)	6.9%	18.2%	-1.7	-10.5
C=C1CC2C3CCC4=CC(=O)C=C[C@]4(C)[C@@]3(F)[C@@H](O)C[C@]2(C)[C@@]1(O)C(=O)COC(C)=O (some centres not stated)	·	·	·	-7.3
CC(C)N=c1scc(-c2ccco2)n1/N=C/c1ccc(O)c(O)c1	24.3%	11.8%	5.1	19.5
O=C1N[C@@H](Cc2ccccc2)COC(=O)[C@H](Cc2ccc(F)cc2)C/C=C\C[C@@H]1CC(=O)N(CCO)Cc1ccccc1	1.1%	?	-65.1*	-25.0
COc1cccc(NS(=O)(=O)c2cc3c4c(c2)C(C)C(=O)N4CCC3)c1 (configuration not stated)	·	-4.9%	·	-2.4
N#CCSc1nc2c(c(=O)n1Cc1ccco1)C1(CCCC1)Cc1ccccc1-2	7.4%	5.62µM*	-9.9	0.0
S=C1NCCN1CC1CCN(CCC23CC4CC(CC(C4)C2)C3)CC1	1.5%	?	-16.2	-39.7
COC(=O)c1ccc(NC(=O)c2nc(S(=O)(=O)Cc3cccc(C)c3)ncc2Cl)cc1	-2.5%	?	-53.1*	-28.1
Brc1cccc(OCCOCCn2ccnc2)c1	2.3%	6.7%	-21.7	-3.2
OC1(c2ccc(F)cc2)CSC(=Nc2cccnc2)N1Cc1ccco1 (configuration not stated)	7.5%	?	9.7	0.7
Cc1cc(C)c2nc(N3CCC(C(=O)N4CCN(C(=O)c5ccco5)CC4)CC3)sc2c1	2.3%	7.94µM*	11.2	0.5
COc1ccc(/C=C/C(=O)c2ccc(OC)cc2OC)c(OC)c1	16.8%	-23.2%	-2.5	34.9*
COc1ccc(CCCNC(=O)C2(C)Cc3c(-c4ccc(NC(C)=O)cc4)ccnc3O2)cc1 (configuration not stated)	0.4%	?	-62.3*	-18.6
CCOC(=O)N1CCN(CC(O)c2ccc3cc[nH]c3c2)CC1 (configuration not stated)	-2.4%	-0.2%	5.1	2.6
Cc1cccc(NC(=S)N/N=C2/CCCCc3ccccc32)c1	0.1%	?	-88.5*	-22.9
CCc1ccc(S(=O)(=O)/N=C2/C=C(Sc3ncn[nH]3)C(=O)c3ccccc32)cc1	-23.7%	?	-80.4*	-7.4
CC(C)Oc1cc(F)ccc1-c1cc(C(=O)Nc2ccc(C(C)C)cc2)[nH]n1	3.8%	?	-9.5	-6.4
SMILES	GLP1R ag	GLP-1R inv ag	DRD3 antagonist	DRD3 agonist
Cc1ccc(C)c(NC(=O)N2CCC(N3CCN(Cc4ccc(F)cc4)C(=O)C3=O)CC2)c1	·	-3.4%	·	1.2
Cc1cccc(OCCCCn2c(C3CC(=O)N(c4ccc(C)cc4C)C3)nc3ccccc32)c1 (configuration not stated)	·	12.6µM*	·	-3.9
CCN(CC)CCCNc1ncnc2scc(-c3ccc(F)cc3)c12	-12.9%	7.08µM*	?	-9.7
Cc1nc(N2CCOCC2)c2c(C(=O)N(C)c3ccccc3)c(C)oc2n1	·	2.1%	·	-11.0
COc1ccc(NC(=O)C2CCCN(S(=O)(=O)c3ccc(Cl)cc3)C2)cc1 (configuration not stated)	·	2.7%	·	1.4
Cc1ccc(SCCOCCN2CCc3ccccc3C2)cc1	1.5%	?	-104.8*	-10.6
C/C=C(\C)C(=O)OC1[C@H](OC(C)=O)C2(CO)C(CC1(C)C)C1=CCC3C4(C)CCC(O[C@@H]5O[C@H](C(=O)O)[C@@H](O[C@@H]6O[C@H](CO)[C@@H](O)[C@H](O)[C@H]6O)[C@H](O)[C@H]5O[C@H]5O[C@H](CO)[C@@H](O)[C@H](O)[C@H]5O)[C@](C)(CO)C4CCC3(C)[C@]1(C)C[C@H]2O (some centres not stated)	-10.4%	?	-120.7*	-44.0
CC(C)CC(=O)Nc1ccccc1OCc1cc(=O)n2ccccc2n1	·	-15.8%	·	0.1
Cc1ccc2[nH]c(=O)c(N3CCOCC3)c(-c3ccccc3)c2c1	-0.5%	0.0%	30.2	32.8*
CC(C)C[C@H](NC(=O)c1nc[nH]c1C(=O)NCc1ccccc1)C(=O)OCc1ccccc1	-5.9%	?	-52.6*	-3.8
CC1CCN(CC(C)OC(=O)c2ccc3c(c2)OCCO3)CC1 (configuration not stated)	-3.8%	15.6%	-75.3*	-13.9
COc1cc(C#Cc2c(-c3cncn3C)n(C)c3ccc(-c4cnc(N5CCOCC5)nc4)cc23)cc(OC)c1	-0.2%	11.5%	93.3	0.5
CCOC(=O)C1=C(CNCc2ccccc2Cl)NC(=O)NC1c1cccc([N+](=O)[O-])c1 (configuration not stated)	13.2%	?	1.5	-11.4
Cc1ccc(NC2=C/C(=N\S(=O)(=O)c3cccs3)c3ccccc3C2=O)c(C)c1	-8.6%	?	-91.3*	-22.5
CC1=C(C#N)C(c2ccc3ncccc3c2)C(C#N)=C(C)N1	-1.7%	2.1%	-60.5*	17.7
Oc1ccccc1CN1CCC(C(O)(c2ccccc2)c2ccccc2)CC1	-0.2%	-27.0%	0.0	-4.4
COc1ccc(-c2cc(C(F)(F)F)n3nc(C(=O)Nc4cccc(Cl)c4Cl)cc3n2)cc1OC	·	7.0%	·	-5.6
Cc1cc2ccccc2c(=O)n1CC(=O)NCC(=O)N1CCN(c2ccccc2)CC1	-12.7%	2.1%	-52.1*	-7.7
CC(=O)Nc1nc(NC(=O)/C=C/c2ccccc2)n(-c2ccccc2)n1	-2.3%	-24.5%	-72.0*	-11.5
COc1ccc(OC)c(/C(O)=C/C(=O)C(=O)Nc2cc(C)ccc2OC)c1	-9.5%	8.1%	-56.6*	-4.5
N#Cc1c(NC(=O)c2ccc(-c3ccccc3[N+](=O)[O-])o2)sc2c1CCCC2	-0.1%	1.9%	-116.6*	-13.8
Nc1nonc1-c1nc2ccccc2n1CC(=O)Nc1cccc(C(F)(F)F)c1	·	?	·	6.6
c1ccc(COc2cccc(-c3cc4nc(NCc5cccs5)ccn4n3)c2)cc1	16.1%	4.47µM*	33.9	4.7
Cc1ccc(-c2nc3scc(CCNC(=O)Cc4ccc(Cl)cc4)n3n2)cc1	·	-6.1%	·	11.8
COc1ccc(CCC(=O)NNC(=O)Nc2ccc(OC)c(OC)c2)cc1	-5.7%	3.6%	4.5	1.7
Cc1nn2c(=O)cc(COc3ccc(/C=C(\C#N)C(=O)Nc4ccccc4)cc3Cl)nc2s1	-1.1%	?	·	-5.1
CC(C)n1nccc1NC(=O)COC(=O)c1ccc(NC(N)=O)cc1	4.3%	-1.2%	-6.3	1.0
CC1=NN(C(=O)CSCc2ccccc2)C(O)(c2ccc(F)cc2)C1 (configuration not stated)	13.6%	7.94µM*	0.9	-3.3

Compound activity: PubChem, National Center for Advancing Translational Sciences (NCATS)
